Results filed as inconclusive are left out. The source made the active and inactive calls. Unless noted, the rule behind the calls is not given here.
Assays:
[1] = RPL19A-GFP modulators, yeast TOR pathway, confirmation, cell-based, S. cerevisiae, flow cytometry, cherry picks, mother/daughter gates (AID 2270;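 active = GFP response below 50% of the DMSO control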); conditions: S. cerevisiae RPL19A-GFP strain, 3 h, at 10 µM, stronger effect = lower value, 100 = same GFP as DMSO wells
[2] = LAP4-GFP expression modulators in yeast, confirmation, cell-based, cherry picks, flow cytometry, mother/daughter gates (AID 2271;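 active = GFP response above 150% of the DMSO control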;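 note: ratio of sample to DMSO plate mean so 100% equals DMSO level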); conditions: S. cerevisiae LAP4-GFP strain, 3 h, at 10 µM, stronger effect = higher value
[3] = modulators of CIT2-GFP expression in yeast, confirmation, S. cerevisiae, GFP fusion, cherry picks, mother/daughter gates (AID 2274;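 active = GFP response above 150% of the DMSO level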); conditions: S. cerevisiae CIT2-GFP strain, flow cytometry, 3 h, at 10 µM, stronger effect = higher value
[4] = yeast TOR pathway RPL19A-GFP modulators, primary screen, cell-based, S. cerevisiae, multiplex flow cytometry (AID 1862; in the data active = percent of DMSO control GFP below about 86%;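 note: lower values mimic rapamycin by blocking the RPL19A rise seen in DMSO cells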); conditions: S. cerevisiae RPL19A-GFP strain, flow cytometry fluorescence, 3 h; at 10 µM; stronger effect = lower value
[5] = modulators of CIT2-GFP expression in yeast, primary screen, S. cerevisiae, GFP fusion, multiplex flow cytometry (AID 1870;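 active = percent response above a set limit, the screen-wide mean plus 3 SD, cut at about 130% in these data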;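 note: barcoded CIT2-GFP strain pooled with four other GFP strains with rapamycin as positive control; median GFP fluorescence per well over plate mean of DMSO wells so 100% = DMSO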); conditions: 3 h, at 10 µM, stronger effect = higher value
[6] = modulators of LAP4-GFP expression in yeast, primary screen, S. cerevisiae, multiplex flow cytometry (AID 1873;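 active = GFP signal, as percent of the solvent control, above the screen mean plus 3 SD, about 149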); conditions: 3 h, at 10 µM, stronger effect = higher value
[7] = inhibitors of CD8+ T cell-vesicle binding, pilot screen, LFA-1/ICAM-1 modulator project, MLPCN validation set, flow cytometry (AID 2523;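 active = response below a set limit, under 55% cells CD8-positive and vesicle-bound, and CD8 cells' 90th-percentile brightness under 279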;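 for vesicle binding response: mean PE anti-B7-1 fluorescence of CD8+ cells relative to row control; 100% = QL9-loaded vesicles with DMSO vehicle in the same plate row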); conditions: 2C mouse CD8+ T cells, at 7 µM, stronger effect = lower value; double positive events: measured here: CD8+/vesicle+ event percentage
[8] = biological target: Integrin beta-1 (Homo sapiens) + Integrin alpha-4 (Homo sapiens) (UniProt P13612+P05556); assay: inhibition of HUTS-21 binding to VLA-4, pilot screen, VLA-4 allosteric modulator project, U937 cells, HUTS-21 mAb, flow cytometry, validation set (AID 2674;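 active = inhibition above 50%, about 3 SD of the validation set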;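 note: antibody binding induced by the VLA-4 ligand LDV present at three times its Kd; 0% = LDV ligand with antibody and no compound and 100% = antibody without LDV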); conditions: HUTS-21 LIBS mAb binding, at 6.7 µM, stronger effect = higher value
[9] = superoxide lowering in aged yeast cells, pilot screen, validation compound set (AID 2706;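 active = superoxide response below 65% of plate, a cut near 3 SD across the whole screen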;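 note: yeast exposed to compound for one week at 30 degrees C before staining; 100% = mean of all compound wells on the same plate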); conditions: S. cerevisiae aging, superoxide DHE fluorescence; at 10 µM; stronger effect = lower value
[10] = biological target: Beta-adrenergic receptor kinase 1 (Homo sapiens) (UniProt P25098); assay: GRK2 binders displacing RNA aptamer, biochemical, validation, human GRK2, bead flow cytometry (AID 488806;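 active = aptamer binding inhibition above 30%, about 3 SD of noise from non-fluorescent compounds; inactive = inhibition at or below 30%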); conditions: bead-bound GRK2, FAM-aptamer displacement, at 10 µM, stronger effect = higher value
[11] = biological target: Beta-2 adrenergic receptor (Homo sapiens) (UniProt P07550); assay: beta2AR agonists driving receptor internalization, pilot screen, cell-based, FAP fluorogen, flow cytometry, validation set (AID 504459;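 active = percent response above 42, roughly 3 SD of non-fluorescent test compounds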;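 note: agonist-driven loss of surface beta2AR via internalization measured by FAP dye flow cytometry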); conditions: Am2.2-beta2AR cells, FAP surface receptor flow cytometry; at 10 µM; stronger effect = higher value
[12] = biological target: AP-2 complex subunit beta (Homo sapiens) (UniProt P63010); assay: inhibitors of arrestin peptide binding to AP2, pilot screen, biochemical, validation set, GST-AP2 beads, flow cytometry (AID 504541;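 active = inhibition above 54%, about 3 SD of non-fluorescent compounds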;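 note: AP2 carries R879A mutation and is captured from E. coli lysate; bead-bound FITC arrestin peptide fluorescence measuring arrestin peptide binding to AP2; 0% = DMSO wells and 100% = excess unlabeled arrestin peptide control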); conditions: FITC arrestin peptide, at 10 µM, stronger effect = higher value
[13] = yeast V-ATPase proton transport modulators, S. cerevisiae, pHLuorin, HTS validation (AID 504600; in the data active = response above about 15%;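 note: plate controls were DMSO for no effect and reference compound for full effect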); conditions: S. cerevisiae pHLuorin cytosolic pH, at 10 µM, stronger effect = higher value
[14] = system: anti-desmoglein-3 scFv antibody binding to human DSG3; assay: inhibitors of anti-DSG3 scFv binding to DSG3, pilot screen, biochemical, validation compound set, bead-based, flow cytometry (AID 588368;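 active = binding below the plate cutoff, the plate median minus 3 SD, with a reading above zero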;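 note: signal is the median channel fluorescence of bead-bound GFP antibody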); conditions: Protein G beads, DSG3-Fc, scFv-GFP binding, at 10 µM, stronger effect = lower value
[15] = system: Botulinum neurotoxin type F light chain protease (Clostridium botulinum); assay: Botulinum neurotoxin type F light chain protease inhibition, multiplex microsphere flow cytometry, validation set (AID 588459); conditions: multiplex microsphere protease substrate cleavage assay, at 10 µM, stronger effect = higher value
[16] = biological target: Botulinum neurotoxin type A (Clostridium botulinum) (UniProt P0DPI0); assay: BoNT/A light chain protease inhibitors, biochemical, multiplex microsphere flow cytometry, validation set (AID 588460); conditions: at 10 µM, stronger effect = higher value
[17] = biological target: Lethal factor (Bacillus anthracis) (UniProt P15917); assay: Lethal factor protease inhibitors, Bacillus anthracis, multiplex microsphere cleavage assay, validation set (AID 588461); conditions: flow cytometry, at 10 µM, stronger effect = higher value
[18] = inhibitors of fungal efflux pumps CDR1, CDR2, MDR1, pilot screen, validation compound set, multiplex, phenotypic (AID 588506;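 active = efflux inhibition above 0.42, the validation set average plus 4 SD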;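 note: Nile Red retained in cells so higher fluorescence means more efflux inhibition; 0 = negative control wells and 1 = enniatin B 25 µM full block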); conditions: S. cerevisiae pump-expressing triplex, Nile Red efflux flow cytometry; at 10 µM; stronger effect = higher value
[19] = biological target: ATP-binding cassette sub-family B member 6 (Homo sapiens) (UniProt Q9NP58); assay: ABCB6 transporter inhibitors, pilot screen, K562-ABCB6 cells, flow cytometry, validation set (AID 588550;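 active = inhibition above the screen-wide mean plus 3 SD, about 51%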;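 note: 0% = DMSO wells and 100% = benzethonium chloride 70 µM positive control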); conditions: K562-ABCB6 porphyrin accumulation, 1 h, at 10 µM, stronger effect = higher value
[20] = promoters of myeloid differentiation in arrested cells, primary screen, cell-based, GFP/MAC1 double positive, flow cytometry, validation set (AID 588685;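 active = differentiation response of at least 50%, scaled between solvent and reference control, from cells with both markers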;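 note: compound exposure lasts four days before antibody staining and flow analysis; 0% = DMSO wells and 100% = 5 µM fulvestrant positive control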); conditions: ER-HoxA9 marrow cells, stronger effect = higher value
[21] = measured here: daughter cell gate
[22] = measured here: mother cell gate
[23] = measured here: daughter cell gate response
[24] = measured here: mother cell gate response

Chain of Botulinum neurotoxin type A (Clostridium botulinum) (P0DPI0 whole entry, looked up): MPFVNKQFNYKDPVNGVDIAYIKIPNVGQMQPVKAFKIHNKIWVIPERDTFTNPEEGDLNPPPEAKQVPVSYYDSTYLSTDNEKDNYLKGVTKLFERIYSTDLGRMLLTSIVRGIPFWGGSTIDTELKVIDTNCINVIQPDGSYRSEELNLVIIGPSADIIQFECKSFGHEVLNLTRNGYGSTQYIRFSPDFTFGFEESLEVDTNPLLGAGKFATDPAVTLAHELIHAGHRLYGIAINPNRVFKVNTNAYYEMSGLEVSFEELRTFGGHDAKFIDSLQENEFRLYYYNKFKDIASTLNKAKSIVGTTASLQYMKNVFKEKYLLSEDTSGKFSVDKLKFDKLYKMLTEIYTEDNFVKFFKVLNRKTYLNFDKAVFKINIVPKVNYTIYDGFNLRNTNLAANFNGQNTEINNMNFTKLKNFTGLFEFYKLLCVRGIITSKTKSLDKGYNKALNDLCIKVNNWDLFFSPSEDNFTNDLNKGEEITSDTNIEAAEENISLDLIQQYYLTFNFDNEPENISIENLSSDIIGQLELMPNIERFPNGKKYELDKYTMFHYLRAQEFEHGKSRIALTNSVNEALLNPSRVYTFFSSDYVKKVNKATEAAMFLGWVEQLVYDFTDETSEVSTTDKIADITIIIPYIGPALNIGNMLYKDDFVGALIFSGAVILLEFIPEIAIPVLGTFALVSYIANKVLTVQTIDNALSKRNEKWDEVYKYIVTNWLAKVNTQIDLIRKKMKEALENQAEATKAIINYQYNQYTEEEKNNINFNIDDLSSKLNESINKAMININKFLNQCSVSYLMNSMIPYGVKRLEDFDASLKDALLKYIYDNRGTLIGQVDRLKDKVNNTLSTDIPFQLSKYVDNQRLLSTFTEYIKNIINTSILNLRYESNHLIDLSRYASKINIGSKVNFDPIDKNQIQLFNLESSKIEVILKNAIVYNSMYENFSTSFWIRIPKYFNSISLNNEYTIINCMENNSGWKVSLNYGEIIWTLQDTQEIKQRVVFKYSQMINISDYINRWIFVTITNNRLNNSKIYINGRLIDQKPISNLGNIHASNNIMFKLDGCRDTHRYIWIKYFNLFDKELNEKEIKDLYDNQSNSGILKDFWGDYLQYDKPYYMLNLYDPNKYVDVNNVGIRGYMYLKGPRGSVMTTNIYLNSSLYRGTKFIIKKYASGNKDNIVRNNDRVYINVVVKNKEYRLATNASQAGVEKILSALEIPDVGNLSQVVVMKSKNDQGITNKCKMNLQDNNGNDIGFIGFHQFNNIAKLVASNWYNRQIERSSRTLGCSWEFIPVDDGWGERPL
Chain of ATP-binding cassette sub-family B member 6 (Homo sapiens) (Q9NP58 whole entry, looked up): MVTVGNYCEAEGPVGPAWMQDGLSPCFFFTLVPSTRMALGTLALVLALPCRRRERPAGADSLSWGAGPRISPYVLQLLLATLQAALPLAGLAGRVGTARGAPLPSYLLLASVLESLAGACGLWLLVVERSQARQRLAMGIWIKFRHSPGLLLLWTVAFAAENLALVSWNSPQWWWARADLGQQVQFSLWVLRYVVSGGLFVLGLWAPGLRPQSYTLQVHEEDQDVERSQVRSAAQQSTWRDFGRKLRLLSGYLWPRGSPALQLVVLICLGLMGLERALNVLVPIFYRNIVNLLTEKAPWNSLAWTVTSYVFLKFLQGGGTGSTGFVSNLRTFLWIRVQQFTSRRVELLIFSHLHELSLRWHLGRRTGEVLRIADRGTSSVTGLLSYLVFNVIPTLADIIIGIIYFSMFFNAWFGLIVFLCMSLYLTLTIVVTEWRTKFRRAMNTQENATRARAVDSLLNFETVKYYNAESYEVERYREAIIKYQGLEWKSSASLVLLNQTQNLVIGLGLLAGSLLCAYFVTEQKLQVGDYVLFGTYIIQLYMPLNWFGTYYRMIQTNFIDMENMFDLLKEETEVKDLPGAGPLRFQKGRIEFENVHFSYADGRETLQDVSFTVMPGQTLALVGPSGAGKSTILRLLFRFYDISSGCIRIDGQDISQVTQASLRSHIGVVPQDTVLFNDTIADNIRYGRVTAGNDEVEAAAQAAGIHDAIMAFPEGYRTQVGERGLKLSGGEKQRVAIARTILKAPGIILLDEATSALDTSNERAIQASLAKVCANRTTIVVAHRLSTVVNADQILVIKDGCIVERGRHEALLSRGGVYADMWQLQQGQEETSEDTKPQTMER
Chain of AP-2 complex subunit beta (Homo sapiens) (P63010 whole entry, looked up, one chain of several): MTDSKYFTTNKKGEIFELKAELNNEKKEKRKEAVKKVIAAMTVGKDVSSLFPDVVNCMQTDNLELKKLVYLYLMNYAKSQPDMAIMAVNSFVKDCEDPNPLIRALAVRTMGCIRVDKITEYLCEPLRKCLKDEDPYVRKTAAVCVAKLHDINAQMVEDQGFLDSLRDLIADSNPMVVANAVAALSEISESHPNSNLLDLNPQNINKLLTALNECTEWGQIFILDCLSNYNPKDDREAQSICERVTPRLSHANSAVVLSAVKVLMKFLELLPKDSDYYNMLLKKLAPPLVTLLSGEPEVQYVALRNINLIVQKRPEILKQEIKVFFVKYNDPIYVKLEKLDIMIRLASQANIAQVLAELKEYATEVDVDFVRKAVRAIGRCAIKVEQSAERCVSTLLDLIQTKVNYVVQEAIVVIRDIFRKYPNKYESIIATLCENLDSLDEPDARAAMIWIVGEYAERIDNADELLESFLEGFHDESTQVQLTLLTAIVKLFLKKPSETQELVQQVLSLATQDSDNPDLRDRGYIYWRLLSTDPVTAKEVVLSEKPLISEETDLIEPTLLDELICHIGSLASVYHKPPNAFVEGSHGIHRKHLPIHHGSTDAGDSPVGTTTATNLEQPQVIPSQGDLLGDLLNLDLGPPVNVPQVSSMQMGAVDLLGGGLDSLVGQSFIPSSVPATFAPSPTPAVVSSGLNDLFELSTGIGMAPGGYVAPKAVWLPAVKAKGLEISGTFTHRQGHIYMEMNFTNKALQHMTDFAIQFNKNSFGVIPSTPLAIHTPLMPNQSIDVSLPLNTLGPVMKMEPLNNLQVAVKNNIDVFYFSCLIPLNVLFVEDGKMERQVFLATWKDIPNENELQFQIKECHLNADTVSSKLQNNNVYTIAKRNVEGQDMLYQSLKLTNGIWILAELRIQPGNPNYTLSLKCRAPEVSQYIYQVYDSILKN
Chain of Integrin beta-1 (Homo sapiens) + Integrin alpha-4 (Homo sapiens) (P05556 whole entry, looked up): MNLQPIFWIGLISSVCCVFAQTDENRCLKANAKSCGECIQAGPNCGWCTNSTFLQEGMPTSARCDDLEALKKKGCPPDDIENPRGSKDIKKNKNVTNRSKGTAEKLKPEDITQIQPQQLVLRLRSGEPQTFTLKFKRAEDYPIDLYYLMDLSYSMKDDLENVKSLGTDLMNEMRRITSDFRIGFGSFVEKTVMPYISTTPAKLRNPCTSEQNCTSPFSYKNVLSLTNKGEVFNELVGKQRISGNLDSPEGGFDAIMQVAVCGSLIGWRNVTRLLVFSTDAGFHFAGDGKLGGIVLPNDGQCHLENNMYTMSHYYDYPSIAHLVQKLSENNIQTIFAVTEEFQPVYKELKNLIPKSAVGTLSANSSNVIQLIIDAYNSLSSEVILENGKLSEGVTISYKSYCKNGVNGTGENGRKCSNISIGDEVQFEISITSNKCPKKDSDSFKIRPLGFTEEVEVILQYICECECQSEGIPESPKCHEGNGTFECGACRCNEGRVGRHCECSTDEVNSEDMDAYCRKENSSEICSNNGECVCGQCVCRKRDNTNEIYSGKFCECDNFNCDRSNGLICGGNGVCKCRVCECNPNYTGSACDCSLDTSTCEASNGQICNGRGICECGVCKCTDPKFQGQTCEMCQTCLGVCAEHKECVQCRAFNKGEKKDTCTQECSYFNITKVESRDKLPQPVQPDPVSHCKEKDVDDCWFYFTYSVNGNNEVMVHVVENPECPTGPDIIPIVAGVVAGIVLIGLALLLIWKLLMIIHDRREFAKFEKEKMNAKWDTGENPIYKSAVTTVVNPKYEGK
Chain of Integrin beta-1 (Homo sapiens) + Integrin alpha-4 (Homo sapiens) (P13612 whole entry, looked up): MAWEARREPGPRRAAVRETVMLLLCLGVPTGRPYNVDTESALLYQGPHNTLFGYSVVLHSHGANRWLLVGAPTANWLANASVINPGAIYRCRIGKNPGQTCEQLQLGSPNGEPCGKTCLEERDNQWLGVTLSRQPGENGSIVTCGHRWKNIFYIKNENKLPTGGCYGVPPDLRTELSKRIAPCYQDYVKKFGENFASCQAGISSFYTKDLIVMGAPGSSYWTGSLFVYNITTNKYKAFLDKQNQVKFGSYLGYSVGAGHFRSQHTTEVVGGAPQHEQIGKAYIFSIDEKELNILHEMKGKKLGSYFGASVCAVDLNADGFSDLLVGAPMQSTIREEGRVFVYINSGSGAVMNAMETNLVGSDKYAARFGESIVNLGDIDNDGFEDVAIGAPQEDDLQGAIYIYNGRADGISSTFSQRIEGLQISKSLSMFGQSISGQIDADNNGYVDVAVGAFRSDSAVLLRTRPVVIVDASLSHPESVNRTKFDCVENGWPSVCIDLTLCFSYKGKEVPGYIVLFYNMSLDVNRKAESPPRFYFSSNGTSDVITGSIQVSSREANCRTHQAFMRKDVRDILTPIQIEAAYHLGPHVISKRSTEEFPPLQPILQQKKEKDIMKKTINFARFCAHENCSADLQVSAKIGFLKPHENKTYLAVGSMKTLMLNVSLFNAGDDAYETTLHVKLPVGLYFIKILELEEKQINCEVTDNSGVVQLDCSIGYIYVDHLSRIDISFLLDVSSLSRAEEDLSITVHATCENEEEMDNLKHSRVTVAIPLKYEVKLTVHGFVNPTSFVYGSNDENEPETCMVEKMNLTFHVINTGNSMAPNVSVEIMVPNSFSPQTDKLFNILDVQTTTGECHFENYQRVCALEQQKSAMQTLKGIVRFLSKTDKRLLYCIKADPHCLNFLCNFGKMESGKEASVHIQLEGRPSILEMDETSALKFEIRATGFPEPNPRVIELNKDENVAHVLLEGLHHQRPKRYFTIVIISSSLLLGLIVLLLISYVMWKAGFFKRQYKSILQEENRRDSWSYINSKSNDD

With `O=c1[nH]c(=O)n(Cc2ccc(F)cc2)c(O)c1C=NCCN1CCCCC1` the GFP response vs DMSO [1] was 96.9% (inactive), the GFP response vs DMSO [1, 21] was 97% and the GFP response vs DMSO [1, 22] was 94.8%. For the same compound, the GFP response relative to DMSO [2] was 95.3% (inactive), the GFP response relative to DMSO [2, 23] was 94.4% and the GFP response relative to DMSO [2, 24] was 94.4%. The GFP response, % of DMSO [3] was 95.8% (inactive), the GFP response, % of DMSO [3, 21] was 97.6% and the GFP response, % of DMSO [3, 22] was 94.9%.

In the case of `Cc1cc(C=C2C(=O)N(C)C(=S)N(C)C2=O)c(C)n1-c1ccncc1`, the GFP response vs DMSO [1] is reported as 92.8% (inactive), the GFP response vs DMSO [1, 21] is reported as 91.1% and the GFP response vs DMSO [1, 22] is reported as 88.6%. The GFP response relative to DMSO [2] was 114% (inactive), the GFP response relative to DMSO [2, 23] was 108% and the GFP response relative to DMSO [2, 24] was 117%. For the same compound, the GFP response, % of DMSO [3] was 69.1% (inactive), the GFP response, % of DMSO [3, 21] was 70.3% and the GFP response, % of DMSO [3, 22] was 64.4%.

With `O=C1NC(=O)N(Cc2ccco2)C(=O)/C1=C\c1ccc(-c2ccc(F)cc2)o1` the GFP response vs DMSO [1] was 96.9% (inactive), the GFP response vs DMSO [1, 21] was 97.6% and the GFP response vs DMSO [1, 22] was 94%. For the same compound, the GFP response relative to DMSO [2] was 119% (inactive), the GFP response relative to DMSO [2, 23] was 115% and the GFP response relative to DMSO [2, 24] was 121%. The GFP response, % of DMSO [3] was 91.7% (inactive), the GFP response, % of DMSO [3, 21] was 99.3% and the GFP response, % of DMSO [3, 22] was 83.7%.

With `CCN1CC2(COC(=O)c3ccccc3N)CCC(OC)C34C5CC6C(OC)CC(O)(C5C6OC)C(O)(C(OC)C23)C14` (stereo unspecified) the percent of DMSO control GFP [4] was 91.1% (inactive), the percent response of DMSO control [5] was 96.6% (inactive) and the GFP response vs DMSO [6] was 86.4% (inactive). The double positive events [7] was 68.8%, the vesicle binding response [7] was 247% (inactive) and the inhibition [8] was 5.49% (inactive). The superoxide response (% of plate) [9] was 99.8% (inactive), the aptamer binding inhibition [10] was 2% (inactive) and the response [11] was -0.45% (inactive). The inhibition [12] was 4.65% (inactive), the response [13] was 5.45% (inactive) and the binding (% of control) [14] was 101% (inactive). The inhibition [15] was 1.9% (inactive), the inhibition [16] was 0.1% (inactive) and the inhibition [17] was -9.8% (inactive). For the same compound, the efflux inhibition (fraction of control) [18] was -0.42 (inactive), the inhibition [19] was 8% (inactive) and the differentiation response [20] was 9.83% (inactive).

For `Fc1ccc(C(OCCN2CCCC2)c2ccc(Br)cc2)cc1` (stereo unspecified), the percent of DMSO control GFP [4] was 98.8% (inactive), the percent response of DMSO control [5] was 93.9% (inactive) and the GFP response vs DMSO [6] was 109% (inactive). For the same compound, the double positive events [7] was 69.4%, the vesicle binding response [7] was 310% (inactive) and the inhibition [8] was -4.52% (inactive). The superoxide response (% of plate) [9] was 94.6% (inactive), the aptamer binding inhibition [10] was -9% (inactive) and the response [11] was 11.4% (inactive). The inhibition [12] was -3.21% (inactive), the response [13] was 0.75% (inactive) and the binding (% of control) [14] was 103% (inactive). For the same compound, the inhibition [15] was 5.6% (inactive), the inhibition [16] was -0.6% (inactive) and the inhibition [17] was 3% (inactive). The efflux inhibition (fraction of control) [18] was 0.84 (active), the inhibition [19] was 7% (inactive) and the differentiation response [20] was 16.8% (inactive).

For `CCOC(=O)C1=C(C)OC(N)=C(C(=O)OCC)[C@@]12C(=O)N(CC(N)=O)c1ccccc12`, the percent of DMSO control GFP [4] was 90.9% (inactive), the percent response of DMSO control [5] was 110% (inactive) and the GFP response vs DMSO [6] was 71% (inactive). The double positive events [7] was 43.7%, the vesicle binding response [7] was 66.2% (active) and the inhibition [8] was 18.1% (inactive). For the same compound, the superoxide response (% of plate) [9] was 104% (inactive), the aptamer binding inhibition [10] was -1% (inactive) and the response [11] was -10.5% (inactive). For the same compound, the inhibition [12] was -3.6% (inactive), the response [13] was 1.98% (inactive) and the binding (% of control) [14] was 104% (inactive). The inhibition [15] was 0.6% (inactive), the inhibition [16] was -0.3% (inactive) and the inhibition [17] was 0.4% (inactive). The efflux inhibition (fraction of control) [18] was -0.31 (inactive), the inhibition [19] was 6% (inactive) and the differentiation response [20] was 4.09% (inactive).

From PubChem BioAssay
